Screening data as filed in PubChem BioAssay.
The list is not random: actives were taken first. Their share in the collection is about 2.4%.
Nrf2 activator: activators of Nrf2 (ARE) signaling; AREc32 ARE-luciferase reporter (MCF7-derived line), luminescence, 24 h; Potency, µM (doses to about 46.1 µM), most hits filed as activators; 410,000 compounds, 0.31% hits; AID 624171; note: nearly all actives have a fitted effect of over 65% in size
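ARE activation measured as luciferase luminescence (Steady-Glo, 30 min RT) in AREc32_Fluc cells after 24 hr compound exposure at 37 deg C, 5% CO2; cells seeded overnight at 1000/well in OPTI-MEM, 5% FBS.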
Nrf2 inh: inhibitors of Nrf2 signaling; 360,000 compounds, 2.1% hits; Potency, µM (titrated, usually from 46 µM), usual class: inhibitors; A549 ARE-Fluc reporter, luciferase luminescence, 18-24 h; note: nearly all actives have a fitted effect of over 60% in size
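Quantitative HTS in A549 cells stably bearing an antioxidant response element-firefly luciferase construct. Inhibition of Nrf2-driven transcription was scored by luminescence after 18-24 h of compound exposure at 37 °C.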
Epigenetic derep: regulators of epigenetic silencing causing reporter derepression in mouse cells; murine LDR cells, GFP reporter derepression, 30 h; Potency, µM (series often up to 53.9 µM), usual class: activators; 280,000 compounds, 0.2% hits; AID 1865; note: nearly all actives have a fitted effect of over 60% in size
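Murine LDR cells carrying a silenced, genomically integrated CMV-driven GFP reporter were exposed to compound for 30 hours at 37 C. After PBS washes, GFP-positive cells (20–120 um objects) were counted by laser-scanning microplate cytometry.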
A549 tox: kills or reduces viability of A549 cells in Nrf2 counter-screen | A549 ARE-Fluc cells, CellTiter-Fluor viability, 18-24 h | Potency, µM (top dose mostly 46 µM), actives largely listed as inhibitors | 390,000 compounds, 0.16% hits | AID 504648
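Cytotoxicity counterscreen: CellTiter-Fluor fluorescence was measured in A549 ARE_Fluc cells after 18-24 h of compound exposure in a concentration series. The subsequent BugLite luminescent read reports ARE-luciferase activity.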
PINK1 expr mod: modulators of PINK1 expression | PINK1 immunofluorescence, high-content cytometry, 24 h | 410,000 compounds, 0.2% hits | Potency, µM (titrated, usually from 76.6 µM), most hits filed as activators; active = well fitted activation curve with a large enough effect; inconclusive = small, poorly fitted or top-dose-only effect; cell line not stated here; note: nearly all actives have a fitted effect of over 65% in size
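Measures PINK1 amount and localization on or inside mitochondria by immunofluorescence. Stable cells get compounds at 5 concentrations for 24 hours before fixation and staining; CCCP controls included.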
Of the large screens only hits and unclear results are named; the others gave an inactive call. Unless noted, calls come from the whole dose curve; as a rule, active = well fitted curve in the direction sought with a large enough effect; inconclusive = small, poorly fitted or top-dose-only effect, or another doubt; inactive = no such curve, though single readings can be large; an effect the other way counts as inactive or inconclusive.

Cc1ccc(C(=O)NCCc2nnc3n2CCN(C(=O)c2ccnc(Cl)c2)CC3)cc1	none (no result: Nrf2 activator, Nrf2 inh, Epigenetic derep, A549 tox)
CCn1c(=O)sc2cc(NC(=O)c3cccc(OC)c3)ccc21	none
CCCCOc1ncnc2c1[nH]c1ccccc12	Nrf2 inh 8.2µM, A549 tox inconclusive
CCc1ccc(/C=C/C(=O)c2c(C)cc(C)[nH]c2=O)cc1	Nrf2 inh 18.4µM
O=C(O)/C=C/C(=O)c1c(-c2ccccc2)[nH]c2ccccc12	Nrf2 activator 10µM (no result: Epigenetic derep)
CCc1cccc(NS(=O)(=O)c2ccc3c(c2)NC(=O)C(C)S3)c1 (stereo unspecified)	Nrf2 inh 16µM (no result: Epigenetic derep)
COc1ccc(C(C(=O)NC2CCCCC2)N(Cc2cccs2)C(=O)Cc2c[nH]c3ccccc23)cc1OC (stereo unspecified)	Nrf2 inh 23.1µM, A549 tox inconclusive
O=c1c2ccc(Cl)cc2nc(-c2cccc(C(F)(F)F)c2)n1O	Nrf2 inh 23µM
COc1ccc(OC)c(C2C3CN(C(C)C)CC=C3C(C#N)=C(N)C2(C#N)C#N)c1 (stereo unspecified)	PINK1 expr mod 40µM
CNc1ccc(Br)cc(C(=O)/C=C/c2ccc(Cl)cc2Cl)c1=O	Nrf2 activator 8.9µM, Nrf2 inh inconclusive, Epigenetic derep inconclusive, A549 tox 21µM
O=C(Nc1ccc(Nc2ccncc2)cc1)c1ccc([N+](=O)[O-])cc1	Nrf2 inh 18µM
COCc1c(C(=O)NC2CCCC2)cnn1-c1nccc(-c2ccco2)n1	none (no result: Nrf2 activator, Nrf2 inh, Epigenetic derep, A549 tox)
O=C1CC[C@@H](CN(Cc2cccnc2)C2CCN(c3ccc(NC(=O)c4cnccn4)cc3)CC2)N1	none (no result: Nrf2 activator, Nrf2 inh, Epigenetic derep, A549 tox)
CC(C)Cn1cnc2c(c(-c3ccccc3)c(-c3ccccc3)n2Cc2ccco2)c1=N	A549 tox 23µM
CCOc1ccc(CCNC(=O)c2cn(CC)c3ccc(S(=O)(=O)N4CCc5ccccc5C4)cc3c2=O)cc1OCC	Nrf2 inh inconclusive
CC(=O)N[C@@H](CSC/C=C(\C)CCC=C(C)C)C(=O)O	none (no result: Nrf2 activator, Nrf2 inh, A549 tox, PINK1 expr mod)
CCCC(O)(c1ccc(Cl)cc1)C(CN1CCOCC1)c1ccc(Cl)cc1 (stereo unspecified)	Nrf2 inh 18.4µM (no result: Epigenetic derep)
CCN(CC)c1cc(C)c2cc(NC(=O)/C=C/c3ccccc3OC(C)C)ccc2n1	A549 tox inconclusive
O=C(CSc1nnc(Cc2ccccc2)n1Cc1ccco1)NC12CC3CC(CC(C3)C1)C2	Nrf2 inh 25.9µM, PINK1 expr mod inconclusive
COc1cccc(CN2C(=O)NC(C)(C3CCN(Cc4cnn(C)c4C)CC3)C2=O)c1OC (stereo unspecified)	none (no result: Nrf2 activator, Nrf2 inh, Epigenetic derep, A549 tox)
COC(=O)c1sc(-c2cccs2)cc1NC(=O)/C=C/C(=O)O	Nrf2 activator 16µM
COc1cc(NC(=S)Nc2ccccn2)c(OC)cc1Cl	Nrf2 activator 3.98µM
N#Cc1c(C(F)(F)F)cc(-c2cccs2)nc1SCC(=O)Nc1cccc(C(F)(F)F)c1	Nrf2 inh inconclusive, Epigenetic derep 15.8µM, PINK1 expr mod inconclusive
O=C(CNC(=S)N(Cc1ccccc1)Cc1ccccc1F)NCc1ccccc1	Nrf2 inh inconclusive
O=C(/C=C/c1ccco1)Nc1ccc(S(=O)(=O)N2CCOCC2)cc1	Nrf2 activator 11µM
COc1ccc(NC(=O)C(C)N2c3cccc4cccc(c34)S2(=O)=O)cc1 (stereo unspecified)	none (no result: Nrf2 inh)
COc1ccc(/C=N/n2cnn(Cc3ccccc3Cl)c2=S)cc1OC	Nrf2 inh 18µM
OCCC1CN(Cc2nc(-c3ccc(F)cc3)cs2)CCN1CCc1ccccc1 (stereo unspecified)	Nrf2 inh inconclusive
O=C1NC(=S)S/C1=C\c1ccc(SCc2ccco2)o1	A549 tox inconclusive
CCCC(=O)C1=C(c2ccc(C)c(C)c2)N(C(=O)CCC)n2c(CC)nnc2S1	none (no result: Nrf2 inh)
Cc1ccc(CNc2nc3c([nH]2)c(=O)n(C)c(=O)n3C)cc1	Nrf2 inh 9.2µM
CCCCOC(=O)CSC1=C(C#N)C(c2ccccc2OCC)C(C#N)C(=O)N1 (stereo unspecified)	Nrf2 inh 10µM, A549 tox inconclusive
Cc1ccccc1NC(=O)Nc1ccccn1	Nrf2 inh inconclusive (no result: Epigenetic derep)
CCN(CC(O)CON=C1c2ccccc2-c2ccccc21)S(=O)(=O)c1ccc(C)cc1 (stereo unspecified)	Nrf2 inh 21µM, A549 tox inconclusive
Cc1cc(-c2nnc(SCC(=O)Nc3ccccc3)n2C)no1	Nrf2 inh inconclusive
Cc1ccc(NC(=O)c2nsc(Cl)c2Cl)cc1	Nrf2 activator 5.6µM, Nrf2 inh inconclusive
O=C(NCC1(N2CCOCC2)CCCC1)c1cnn(-c2nccc(-c3cccs3)n2)c1C1CC1	none (no result: Nrf2 activator, Nrf2 inh, Epigenetic derep, A549 tox)
C=CCCc1ccc(C#N)c(SCc2c(C(=O)OCC)c3cc(OC(C)=O)c(Br)cc3n2C)n1	Epigenetic derep 12.6µM
Cn1c2ccccc2c2nnc(SCCOc3ccccc3)nc21	Nrf2 inh 5.2µM (no result: Nrf2 activator, Epigenetic derep)
CCc1ccc(NC(=O)CC2C(=O)N(c3cccc(C)c3)C(=O)N2CCC(C)C)cc1 (stereo unspecified)	none
CCn1c(C)nc2cc(-c3nc4n(n3)Cc3ccccc3-4)ccc21	Nrf2 inh 2.3µM
CCOC(=O)c1c(-c2ccc(C)o2)csc1NC(=O)CN(C)CC(=O)Nc1ccc(C)cc1	Nrf2 inh 16µM, Epigenetic derep inconclusive
COc1ccc(-c2onc(C)c2C)cc1S(=O)(=O)N1c2ccccc2CC1C (stereo unspecified)	Nrf2 inh inconclusive
CC(=O)Nc1cccc(S(=O)(=O)N2CCN(S(=O)(=O)c3ccc4c(c3)OCCO4)CC2)c1	Nrf2 inh inconclusive (no result: Nrf2 activator, Epigenetic derep, PINK1 expr mod)
Fc1ccc(CN2CCN(c3ncnc4scc(-c5ccccc5)c34)CC2)cc1	Nrf2 inh 23µM (no result: Epigenetic derep)
CC(C)(C)NC(=O)COC(=O)c1snc(C(=O)NC2CCCCC2)c1N	Nrf2 inh inconclusive
CC1CC(C)CN(C(=O)COC(=O)/C=C/c2ccco2)C1 (stereo unspecified)	Nrf2 activator 14.1µM (no result: Epigenetic derep)
COc1ccc(/C=C/C(=O)CC(=O)/C=C/c2cccc(O)c2OC)cc1O	Epigenetic derep 13µM (no result: Nrf2 activator, Nrf2 inh, A549 tox, PINK1 expr mod)
CCCCn1c(SCC(=O)Nc2nnc(CC)s2)nc2c1c(=O)n(C)c(=O)n2C	Nrf2 inh 8.2µM
CCOC(=O)c1cnc(SCC(=O)Nc2cc(OC)cc(OC)c2)nc1N	Nrf2 inh inconclusive, PINK1 expr mod inconclusive
